Reference: PubChem BioAssay AID2530 (National Center for Advancing Translational Sciences (NCATS), 2010)
Records with an inconclusive call do not appear. A call without a number means that no potency is given here. The source made the active and inactive calls. Calls follow the shape of the dose curve; as a rule, active = well fitted inhibition curve with a large enough effect; inconclusive = small, poorly fitted or top-dose-only effect; inactive = flat fitted curve, though single readings scatter.

Target: Luciferin 4-monooxygenase (Photuris pensylvanica) (UniProt Q27757)
Assay: Secondary Assay for Luciferase (Kinase-Glo TM) Inhibition Counterscreen
Procedure: NIH Chemical Genomics Center [NCGC] Malcolm Walkinshaw, Hugh Morgan, Linda Gilmore University of Edinburgh, UK MLPCN Grant: 1 R03 MH085697-01 NCGC Assay Overview: Luciferase (Kinase-Glo, Promega Corporation) was assayed for its ability to generate light using ATP and luciferin as substrates. The ATP concentration in the assay (10 uM) was within the linear range of enzyme activity for the assay conditions used. This assay was used as an counter screen for human pyruvate kinase M2 isoform.
NCGC Assay Protocol Summary: Four uL of substrate mix (final concentration, 50 mM imidazole pH 7.2, 50 mM KCl, 7 mM MgCl2, 10 uM ATP, 0.01% Tween 20, 0.05% BSA) was dispensed into white 1536 well plates. Twenty-three nL of compound was delivered by a pin tool and 2 uL of luciferase detection mix (Kinase-Glo, Promega)) was added. Following 8-minute incubation at ambient temperature, luminescence was measured by a ViewLux (Perkin Elmer) at 5 seconds exposure/plate. Data were normalized to the controls for basal activity (DMSO only) and 100% inhibition (40 uM SIB 1757) and curve fitting was performed using Hill equation.
Potency is read from the fitted curve at half-maximal effect.

| SMILES | Potency |
| --- | --- |
| C[C@]12CC[C@@H]3c4ccc(O)c(O)c4CC[C@H]3[C@@H]1CC[C@@H]2O | inactive |
| Cc1ccc(C(=O)n2c(N)nc3ccccc32)cc1 | 11.6 µM (active) |
